Source: PubChem BioAssay (NCI)
“And” between values parts separate entries of the source, which are not always exact repeats. Equal entries are not always repeated. This is part of a sample that, as a whole, favours compounds with a hit. Of some 83,000 tested, about 20% had one in any assay.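 Cells were grown in 96-well plates and exposed to the test compound at a single concentration for 48 hours; results are reported as percent growth, with values below 10 considered active.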 The source made the active and inactive calls.

Key:
Test in all cases: NCI-60 one-dose screen, 48 h (100 = growth as untreated, 0 = no growth, -100 = all killed)
HCT-15 colon = conditions: 10 µM unless noted
HT29 colon = conditions: 10 µM unless noted
SNB-75 CNS = conditions: 10 µM unless noted
SNB-19 CNS = conditions: 10 µM unless noted
U251 CNS = conditions: 10 µM unless noted
PC-3 prostate = conditions: 10 µM unless noted
SK-MEL-5 melanoma = conditions: 10 µM unless noted
UACC-62 melanoma = conditions: 10 µM unless noted
LOX IMVI melanoma = conditions: 10 µM unless noted
SK-MEL-28 melanoma = conditions: 10 µM unless noted
SK-MEL-2 melanoma = conditions: 10 µM unless noted
EKVX NSCLC = conditions: 10 µM
SN12C renal = conditions: 10 µM unless noted
UO-31 renal = conditions: 10 µM unless noted
TK-10 renal = conditions: 10 µM unless noted
ACHN renal = conditions: 10 µM unless noted
CAKI-1 renal = conditions: 10 µM unless noted
A498 renal = conditions: 10 µM unless noted
CCRF-CEM leukemia = conditions: 10 µM
MOLT-4 leukemia = conditions: 10 µM unless noted

Measured: growth

O=C1C=C(Nc2ccccc2)c2ccccc2C1=O
inactive: HCT-15 colon 14.4% and 88.9% | HT29 colon 103% and 119% | SNB-75 CNS 23.5% | SNB-19 CNS 45.3% and 95.2% | U251 CNS 96.6% | PC-3 prostate 53.8% and 76.8% | SK-MEL-5 melanoma 74.2% | LOX IMVI melanoma 71.6% | SK-MEL-28 melanoma 105% and 114% | SK-MEL-2 melanoma 101% | EKVX NSCLC 99.8% | SN12C renal 20.9% and 93.6% | UO-31 renal 65.1% and 79.9% | TK-10 renal 149% and 136% | ACHN renal 30.1% and 92.8% | CAKI-1 renal 55.9% and 98.1% | A498 renal 87% and 113% | CCRF-CEM leukemia 65.8% and 94.4% | MOLT-4 leukemia 72.7% and 87%
4.24% (active) and 97.1% (inactive): UACC-62 melanoma

c1ccc2c(c1)OC1OC2Oc2ccccc21
inactive: HCT-15 colon 98.1% | SNB-75 CNS 90% | SNB-19 CNS 97.6% | U251 CNS 102% | PC-3 prostate 91.6% | SK-MEL-5 melanoma 103% | UACC-62 melanoma 92.5% | LOX IMVI melanoma 91.1% | SK-MEL-28 melanoma 103% | SK-MEL-2 melanoma 87.7% | EKVX NSCLC 105% | SN12C renal 98.9% | UO-31 renal 90.1% | TK-10 renal 97.6% | ACHN renal 101% | CAKI-1 renal 113% | A498 renal 117% | CCRF-CEM leukemia 97.6% | MOLT-4 leukemia 95.4%

N#CC(C#N)N=Nc1cc(Cl)ccc1Cl
inactive: HCT-15 colon 101% | SNB-75 CNS 74.8% | SNB-19 CNS 93.6% | U251 CNS 96.6% | PC-3 prostate 106% | SK-MEL-5 melanoma 106% | UACC-62 melanoma 99.1% | LOX IMVI melanoma 109% | SK-MEL-28 melanoma 109% | SK-MEL-2 melanoma 85.6% | SN12C renal 103% | TK-10 renal 105% | ACHN renal 94.1% | A498 renal 110% | CCRF-CEM leukemia 94.7% | MOLT-4 leukemia 92.4%

CCOC(=O)c1c(C)cc(=O)oc1C
inactive: HCT-15 colon 102% | SNB-75 CNS 94% | SNB-19 CNS 96.2% | U251 CNS 98.3% | PC-3 prostate 92% | SK-MEL-5 melanoma 106% | UACC-62 melanoma 95.3% | LOX IMVI melanoma 105% | SK-MEL-28 melanoma 115% | SK-MEL-2 melanoma 125% | SN12C renal 98.6% | UO-31 renal 88.9% | TK-10 renal 121% | ACHN renal 104% | CCRF-CEM leukemia 100% | MOLT-4 leukemia 101%

CN1CNC(=O)NC1
inactive: HCT-15 colon 109% and 101% | SNB-75 CNS 94.8% and 110% | SNB-19 CNS 109% and 103% | U251 CNS 118% and 87.5% | PC-3 prostate 94% and 87.2% | SK-MEL-5 melanoma 113% and 95.9% | UACC-62 melanoma 111% and 107% | LOX IMVI melanoma 99.6% and 95.4% | SK-MEL-28 melanoma 113% and 118% | SK-MEL-2 melanoma 114% | EKVX NSCLC 97.3% | SN12C renal 105% and 102% | UO-31 renal 98.5% and 87.6% | TK-10 renal 112% and 115% | ACHN renal 113% and 107% | CAKI-1 renal 98.5% and 106% | A498 renal 100% and 72.4% | CCRF-CEM leukemia 108% and 91.3% | MOLT-4 leukemia 99.9% and 85.2%

NC1CCC(C(=O)O)CC1 (centres undefined)
inactive: HCT-15 colon 106% and 98.9% | SNB-75 CNS 85.8% and 82% | SNB-19 CNS 105% and 110% | U251 CNS 103% and 106% | PC-3 prostate 93.3% and 86.9% | SK-MEL-5 melanoma 102% and 103% | UACC-62 melanoma 97.7% and 101% | LOX IMVI melanoma 107% and 96.2% | SK-MEL-28 melanoma 103% and 107% | SK-MEL-2 melanoma 104% and 102% | EKVX NSCLC 103% and 105% | SN12C renal 97% and 103% | UO-31 renal 105% and 87% | TK-10 renal 97.7% and 102% | ACHN renal 106% and 105% | CAKI-1 renal 96.7% and 90.7% | A498 renal 94.7% and 86.6% | CCRF-CEM leukemia 80.9% and 79.5% | MOLT-4 leukemia 107% and 98%

O=C(O)CCCl
inactive: SNB-75 CNS 97.9% | SNB-19 CNS 104% | U251 CNS 101% | PC-3 prostate 96.8% | SK-MEL-5 melanoma 99.2% | UACC-62 melanoma 110% | LOX IMVI melanoma 104% | SK-MEL-28 melanoma 105% | SK-MEL-2 melanoma 123% | SN12C renal 107% | UO-31 renal 97% | TK-10 renal 107% | ACHN renal 101% | CAKI-1 renal 102% | A498 renal 99.1% | CCRF-CEM leukemia 93% | MOLT-4 leukemia 109%

OCCN1CCCCCCC1
inactive: HCT-15 colon 91.4% | SNB-75 CNS 115% | SNB-19 CNS 101% | PC-3 prostate 93.5% | SK-MEL-5 melanoma 102% | UACC-62 melanoma 101% | LOX IMVI melanoma 103% | SK-MEL-28 melanoma 104% | SK-MEL-2 melanoma 112% | SN12C renal 93.7% | UO-31 renal 88% | TK-10 renal 99.9% | ACHN renal 103% | CAKI-1 renal 93.2% | A498 renal 100% | MOLT-4 leukemia 106%

CN(C)c1ccc(/C=C\C(=O)c2ccccc2)cc1
inactive: HCT-15 colon 83.3% and 66.5% and 72% | SNB-75 CNS 70.1% and 100% and 93.4% | SNB-19 CNS 98.7% and 92.3% and 61.6% | U251 CNS 82.2% and 80.6% | PC-3 prostate 88.3% and 94.4% and 76% | SK-MEL-5 melanoma 95.2% and 89.4% and 89.1% | UACC-62 melanoma 88.4% and 91.1% and 84.9% | LOX IMVI melanoma 84.5% and 75.6% and 77.4% | SK-MEL-28 melanoma 93% and 103% and 89.8% | SK-MEL-2 melanoma 93.3% and 91.9% and 72.1% | EKVX NSCLC 105% | SN12C renal 95.6% and 98.8% and 95% | UO-31 renal 74.5% and 69.4% and 63.9% | TK-10 renal 76.6% and 79% and 70.5% | ACHN renal 99.4% and 101% | CAKI-1 renal 86.9% and 93.8% | A498 renal 91.8% and 71.8% and 102% | CCRF-CEM leukemia 70.4% and 65% and 74% | MOLT-4 leukemia 74.5% and 85.3% and 72.2%

O=c1n(CC2CO2)c(=O)n(CC2CO2)c(=O)n1CC1CO1 (centres undefined)
inactive: HCT-15 colon 75.9% | SNB-75 CNS 66.3% | SNB-19 CNS 83.9% | U251 CNS 56.2% | PC-3 prostate 71.4% | SK-MEL-5 melanoma 86.7% | UACC-62 melanoma 66% | LOX IMVI melanoma 54.5% | SK-MEL-28 melanoma 88.7% | SN12C renal 46.7% | UO-31 renal 38.2% | TK-10 renal 77.9% | ACHN renal 19.8% | A498 renal 88.4% | CCRF-CEM leukemia 32.5% | MOLT-4 leukemia 19.2%
active: CAKI-1 renal -7.84%

CCN(CCNS(C)(=O)=O)c1ccc(N)c(C)c1
inactive: HCT-15 colon 71.5% and 106% | SNB-75 CNS 128% and 95.5% | SNB-19 CNS 101% and 109% | U251 CNS 82.3% and 108% | PC-3 prostate 86.7% and 78.7% | SK-MEL-5 melanoma 81.1% and 98.4% | UACC-62 melanoma 71.4% and 82.2% | LOX IMVI melanoma 52.9% and 68.4% | SK-MEL-28 melanoma 80.2% and 104% | SK-MEL-2 melanoma 21.6% | EKVX NSCLC 88.9% | SN12C renal 88.1% and 93.5% | UO-31 renal 42.2% | TK-10 renal 55.8% and 17.7% | ACHN renal 27.9% and 76.2% | CAKI-1 renal 39.4% and 73.2% | A498 renal 104% and 94.2% | CCRF-CEM leukemia 35.7% | MOLT-4 leukemia 66.3% and 96.3%

c1ccc(-c2nc3ccccc3s2)cc1
inactive: HCT-15 colon 92.2% | SNB-75 CNS 91.7% | SNB-19 CNS 95.3% | U251 CNS 99.6% | PC-3 prostate 86.9% | SK-MEL-5 melanoma 89.8% | UACC-62 melanoma 75.7% | LOX IMVI melanoma 88.5% | SK-MEL-28 melanoma 104% | SK-MEL-2 melanoma 112% | EKVX NSCLC 85.5% | SN12C renal 88.7% | UO-31 renal 66.9% | ACHN renal 87.1% | CAKI-1 renal 79.7% | A498 renal 100% | CCRF-CEM leukemia 101% | MOLT-4 leukemia 103%

O=[N+]([O-])c1cccc(SSc2cccc([N+](=O)[O-])c2)c1
inactive: HCT-15 colon 91.9% | SNB-75 CNS 102% | SNB-19 CNS 91.1% | U251 CNS 99.2% | PC-3 prostate 82.6% | SK-MEL-5 melanoma 99.4% | UACC-62 melanoma 94.2% | LOX IMVI melanoma 100% | SK-MEL-28 melanoma 110% | SK-MEL-2 melanoma 98.5% | EKVX NSCLC 106% | SN12C renal 93.7% | UO-31 renal 86.5% | TK-10 renal 109% | ACHN renal 99.5% | CAKI-1 renal 103% | A498 renal 119% | CCRF-CEM leukemia 50.6% | MOLT-4 leukemia 82.1%
